Test results published in PubChem BioAssay.
For some of these results: Results with a measured potency or affinity are listed apart. Calls of active or inactive are those of the source. Unless noted, no rule for the calls is given here.

What was measured:
[1] = antimalarial activity against Dd2 strain (AID 2302;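 active = growth inhibition above 50% at the single 2 µM test dose, taken to imply half-maximal potency below 2 µM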;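 also: 0% = DMSO untreated growth and 100% = chloroquine plus artemisinin killed control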); conditions: P. falciparum Dd2 in RBCs, LDH growth readout, 72 h; at 2 µM; active compounds read high
[2] = HepG2 cytotoxicity, primary screen, cytotoxicity control for P. falciparum antimalarial project, cell-based, ATP luminescence (AID 2303;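 active = inhibition above 50%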;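 also: 0% = DMSO wells and 100% = digitonin-killed cells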); conditions: HepG2 viability, 24-48 h, at 10 µM, active compounds read high
[3] = biological target: L-lactate dehydrogenase (Plasmodium falciparum (isolate CDC / Honduras)) (UniProt Q27743); assay: PfLDH activity inhibition – cell lysate, 3D7 strain, counter-screen for P. falciparum growth inhibition project (AID 2304);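 also: 0% = vehicle and 100% = reference inhibitor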; conditions: P. falciparum 3D7 crude extract, LDH APAD/NBT absorbance; at 2 µM; active compounds read high
[4] = inhibition of 3D7 malaria parasite growth – strain 3D7 (AID 2306);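 also: 0% = DMSO wells and 100% = chloroquine plus artemisinin control wells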; conditions: P. falciparum 3D7 erythrocytic growth, LDH absorbance, 72 h; at 2 µM; active compounds read high
[5] = biological target: Calcium-dependent protein kinase 1 (Plasmodium falciparum (isolate 3D7)) (UniProt P62344); assay: PfCDPK1 kinase inhibitors, biochemical, TCAMS library (AID 1159585; cut-off not given, nearly all actives have IC50 up to about 0.98 µM;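 also: inhibitors leave more ATP so luminescence rises with inhibition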); conditions: recombinant PfCDPK1, Kinase-Glo ATP depletion luminescence
[6] = biological target: Plasmodium falciparum protein kinase 6 (PK6, PF3D7_1337100) (UniProt Q8IDW1); assay: PfPK6 kinase inhibitors, biochemical, TCAMS library (AID 1159586); conditions: recombinant PfPK6, Kinase-Glo ATP depletion luminescence
[7] = biological target: Protein kinase 7 (PK7), Plasmodium falciparum 3D7 (PF3D7_0213400) (UniProt Q7YTF7); assay: inhibition of Plasmodium PK7 catalytic activity – biochemical, TCAMS antimalarial set, Kinase-Glo luminescence (AID 1159587); conditions: recombinant PfPK7, Kinase-Glo ATP depletion luminescence
[8] = biological target: Calcium-dependent protein kinase 4 (Plasmodium falciparum (isolate 3D7)) (UniProt Q8IBS5); assay: PfCDPK4 kinase inhibitors, biochemical, TCAMS library (AID 1159588; cut-off not given, nearly all actives have IC50 up to about 0.91 µM); conditions: recombinant PfCDPK4, Kinase-Glo ATP depletion luminescence
Chain of Calcium-dependent protein kinase 4 (Plasmodium falciparum (isolate 3D7)) (Q8IBS5 whole entry, looked up): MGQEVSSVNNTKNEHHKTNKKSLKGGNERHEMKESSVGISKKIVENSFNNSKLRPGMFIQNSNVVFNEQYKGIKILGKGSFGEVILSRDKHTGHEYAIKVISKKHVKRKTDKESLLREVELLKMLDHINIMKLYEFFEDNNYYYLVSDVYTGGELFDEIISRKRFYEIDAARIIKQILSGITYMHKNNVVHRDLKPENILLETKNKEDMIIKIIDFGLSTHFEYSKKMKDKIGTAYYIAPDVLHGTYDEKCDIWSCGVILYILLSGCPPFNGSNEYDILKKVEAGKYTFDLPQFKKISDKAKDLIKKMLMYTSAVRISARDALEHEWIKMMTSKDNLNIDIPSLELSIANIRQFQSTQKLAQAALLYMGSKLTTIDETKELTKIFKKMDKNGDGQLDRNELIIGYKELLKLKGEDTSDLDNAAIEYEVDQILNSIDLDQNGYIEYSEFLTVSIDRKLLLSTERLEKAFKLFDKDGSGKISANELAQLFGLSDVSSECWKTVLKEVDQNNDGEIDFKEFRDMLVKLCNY

Chain of L-lactate dehydrogenase (Plasmodium falciparum (isolate CDC / Honduras)) (Q27743 whole entry, looked up): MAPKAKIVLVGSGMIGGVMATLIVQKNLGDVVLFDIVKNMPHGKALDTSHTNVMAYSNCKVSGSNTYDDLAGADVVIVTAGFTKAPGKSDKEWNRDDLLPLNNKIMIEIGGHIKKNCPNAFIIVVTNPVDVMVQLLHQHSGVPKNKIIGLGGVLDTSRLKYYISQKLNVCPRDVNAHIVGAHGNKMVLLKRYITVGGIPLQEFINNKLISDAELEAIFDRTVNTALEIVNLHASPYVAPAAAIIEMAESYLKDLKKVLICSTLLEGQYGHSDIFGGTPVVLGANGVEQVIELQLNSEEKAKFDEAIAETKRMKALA
Chain of Calcium-dependent protein kinase 1 (Plasmodium falciparum (isolate 3D7)) (P62344 whole entry, looked up): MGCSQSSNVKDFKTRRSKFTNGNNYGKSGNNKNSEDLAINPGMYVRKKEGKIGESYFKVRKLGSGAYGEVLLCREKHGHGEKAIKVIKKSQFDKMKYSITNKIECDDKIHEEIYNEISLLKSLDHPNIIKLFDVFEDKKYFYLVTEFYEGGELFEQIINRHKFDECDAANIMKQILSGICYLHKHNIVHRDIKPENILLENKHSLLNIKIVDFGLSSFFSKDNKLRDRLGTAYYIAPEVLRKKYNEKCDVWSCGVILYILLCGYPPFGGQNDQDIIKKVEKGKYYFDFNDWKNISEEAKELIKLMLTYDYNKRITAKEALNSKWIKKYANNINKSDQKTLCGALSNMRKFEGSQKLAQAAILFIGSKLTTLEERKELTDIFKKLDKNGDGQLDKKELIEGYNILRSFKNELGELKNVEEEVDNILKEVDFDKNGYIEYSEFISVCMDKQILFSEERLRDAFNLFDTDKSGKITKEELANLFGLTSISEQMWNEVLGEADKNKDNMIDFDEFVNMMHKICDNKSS
Chain of Plasmodium falciparum protein kinase 6 (PK6, PF3D7_1337100) (Q8IDW1 1-305): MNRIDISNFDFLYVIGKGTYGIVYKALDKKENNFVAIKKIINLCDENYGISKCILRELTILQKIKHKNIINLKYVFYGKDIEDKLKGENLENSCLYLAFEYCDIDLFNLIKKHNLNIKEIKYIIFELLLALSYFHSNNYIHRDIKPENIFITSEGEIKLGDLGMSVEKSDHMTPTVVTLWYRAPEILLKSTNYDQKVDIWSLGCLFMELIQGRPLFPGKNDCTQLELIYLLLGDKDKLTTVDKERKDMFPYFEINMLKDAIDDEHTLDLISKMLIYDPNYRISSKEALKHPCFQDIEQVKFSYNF
Chain of Protein kinase 7 (PK7), Plasmodium falciparum 3D7 (PF3D7_0213400) (Q7YTF7 1-343): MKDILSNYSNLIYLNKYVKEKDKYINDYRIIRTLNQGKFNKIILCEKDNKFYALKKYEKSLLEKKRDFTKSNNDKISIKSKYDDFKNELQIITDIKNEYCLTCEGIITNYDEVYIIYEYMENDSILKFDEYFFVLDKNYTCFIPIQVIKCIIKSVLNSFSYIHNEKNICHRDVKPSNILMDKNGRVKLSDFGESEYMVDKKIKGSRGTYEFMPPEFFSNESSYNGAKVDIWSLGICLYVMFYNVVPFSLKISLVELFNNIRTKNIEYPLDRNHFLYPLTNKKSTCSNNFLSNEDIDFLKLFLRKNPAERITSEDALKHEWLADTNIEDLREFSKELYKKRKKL

O=C(CN1CCC2(CCC1=O)CC(=O)c1ccccc1O2)NCCN1CCOCC1 (stereo not given)
active: growth inhibition [4] 101%
inactive: growth inhibition [1] -4% | inhibition [2] 6% | inhibition [3] -4% | outcome [5] | outcome [6] | outcome [7] | outcome [8]

CC(C)=CCc1c(-c2ccc(O)cc2O)oc2c3c(cc(O)c2c1=O)OC(C)(C)C=C3
active: growth inhibition [4] 89%
inactive: growth inhibition [1] 8% | inhibition [2] 1% | inhibition [3] 5% | outcome [5] | outcome [6] | outcome [7] | outcome [8]

C=CCOc1ccc(C(=O)Nc2nonc2-c2ccc(OC)c(OC)c2)cc1
inactive: inhibition [2] 2% | inhibition [3] -5% | outcome [5] | outcome [6] | outcome [7] | outcome [8]
active: growth inhibition [1] 91% | growth inhibition [4] 100%

O=C(Nc1cccc(F)c1)NC1CCN(c2ccnc3cc(Cl)ccc23)C1 (stereo not given)
active: growth inhibition [1] 64% | growth inhibition [4] 101%
inactive: inhibition [2] 13% | inhibition [3] -1% | outcome [5] | outcome [6] | outcome [7] | outcome [8]

CC(Cc1ccc(OCCN2CCN(c3cccc(Cl)c3)CC2)cc1)NCC(O)c1cccc(Cl)c1 (stereo not given)
inactive: inhibition [2] 48% | inhibition [3] 3% | outcome [5] | outcome [6] | outcome [7] | outcome [8]
active: growth inhibition [1] 91% | growth inhibition [4] 93%

Cc1ccc(/C=C/C(=O)NC2CCC(N3CCC(c4ccccc4C)CC3)CC2)cc1C (stereo not given)
inactive: growth inhibition [1] 43% | inhibition [2] 12% | inhibition [3] -3% | outcome [5] | outcome [6] | outcome [7] | outcome [8]
active: growth inhibition [4] 100%

COc1ccc(CNC2CCN(C)CC2)cc1-c1ccc(S(=O)(=O)NC2CCC2)c(C)c1
active: growth inhibition [1] 96% | growth inhibition [4] 101%
inactive: inhibition [2] 24% | inhibition [3] 0% | outcome [5] | outcome [6] | outcome [7] | outcome [8]

CN1CCC(Oc2cc(NC(=O)Nc3ccc(-c4ccncc4)c(Cl)c3)ccc2Cl)CC1
inactive: inhibition [2] 23% | inhibition [3] -5% | outcome [5] | outcome [6] | outcome [7] | outcome [8]
active: growth inhibition [1] 100% | growth inhibition [4] 99%

COc1ccc(CCN2CCC(CN(C)Cc3cnn(-c4ccccc4)c3)CC2)cc1
inactive: growth inhibition [1] 5% | inhibition [2] 25% | inhibition [3] -1% | outcome [5] | outcome [6] | outcome [7] | outcome [8]
active: growth inhibition [4] 90%

COc1ccc2nccc(NN=Cc3ccncc3)c2c1
inactive: inhibition [2] 4% | inhibition [3] -3% | outcome [5] | outcome [6] | outcome [7] | outcome [8]
active: growth inhibition [1] 95% | growth inhibition [4] 99%

CCOC(=O)CNC(=O)N1CCN(C(=O)NCC(=O)OCC)CC1
inactive: growth inhibition [1] 0% | inhibition [2] -9% | inhibition [3] -2% | outcome [5] | outcome [6] | outcome [7] | outcome [8]
active: growth inhibition [4] 93%

CN(C(=O)/C=C/c1ccccc1F)C1CCN(CCCCCNC(=O)/C=C/c2ccc(Cl)c(Cl)c2)CC1
active: growth inhibition [1] 59% | inhibition [2] 73% | growth inhibition [4] 89%
inactive: inhibition [3] -1% | outcome [5] | outcome [6] | outcome [7] | outcome [8]

N#Cc1ccc(CCNc2nccc(-c3cccc(CN4CCNCC4)c3)n2)cc1
active: growth inhibition [4] 83%
inactive: growth inhibition [1] -3% | inhibition [2] 5% | inhibition [3] 3% | outcome [5] | outcome [6] | outcome [7] | outcome [8]

Cc1cccc2[nH]c(-c3ccc(-c4cccc(NC(=O)c5cnccc5C(F)(F)F)c4)cc3)nc12
active: growth inhibition [4] 84%
inactive: growth inhibition [1] 13% | inhibition [2] 25% | inhibition [3] 0% | outcome [5] | outcome [6] | outcome [7] | outcome [8]

O=C(Cc1ccc(-n2cnnn2)cc1)N(Cc1cncn1Cc1cccc(C(F)(F)F)c1)CC1CC1
active: growth inhibition [4] 86%
inactive: growth inhibition [1] -2% | inhibition [2] -12% | inhibition [3] 0% | outcome [5] | outcome [6] | outcome [7] | outcome [8]

CN1CCN(Cc2ccc(-c3ccc4c(Nc5cc(O)c(F)cc5Cl)ccnc4c3)o2)CC1
inactive: inhibition [2] 27% | inhibition [3] 3% | outcome [5] | outcome [6] | outcome [7] | outcome [8]
active: growth inhibition [1] 99% | growth inhibition [4] 101%

Cc1cc(C2NC(=O)c3ccccc3N2)c(C)n1-c1ccc2c(c1)OCO2 (stereo not given)
active: growth inhibition [1] 85% | growth inhibition [4] 86%
inactive: inhibition [2] 13% | inhibition [3] -1% | outcome [5] | outcome [6] | outcome [7] | outcome [8]

CCC(CO)NCC(O)Cn1c2ccc(Br)cc2c2cc(Br)ccc21 (stereo not given)
inactive: inhibition [2] 18% | inhibition [3] -6% | outcome [5] | outcome [6] | outcome [7] | outcome [8]
active: growth inhibition [1] 87% | growth inhibition [4] 100%

C=CCNC(=O)CCCN=C(N)N
inactive: growth inhibition [1] 12% | inhibition [2] -9% | inhibition [3] -1% | outcome [5] | outcome [6] | outcome [7] | outcome [8]
active: growth inhibition [4] 98%

CS(=O)(=O)NCCCNCc1ccc(-c2cccc(-c3nc4ccc(C(F)(F)F)cc4[nH]3)c2)cc1
inactive: inhibition [2] 17% | inhibition [3] 1% | outcome [5] | outcome [6] | outcome [7] | outcome [8]
active: growth inhibition [1] 83% | growth inhibition [4] 100%
